From PubChem BioAssay AID2641 (National Center for Advancing Translational Sciences (NCATS), 2010)
Values joined by “and” are separate entries in the source; they are usually repeats but may differ in a detail not shown here. Identical values can stand only once. Active and inactive are the calls of the source. The rule behind the calls is not given here.

target: Lysosomal alpha-glucosidase (Homo sapiens) (UniProt P10253); assay: qHTS Assay for Inhibitors of Human alpha-Glucosidase as a Potential Chaperone Treatment of Pompe Disease: Stabilizers of Alpha-Glucosidase Under Thermal Denaturation Conditions; details: Recombinant GAA thermal denaturation, residual activity over time, active compounds read high; at 0.31 µM unless noted
Source text: NIH Chemical Genomics Center [NCGC]
NIH Molecular Libraries Probe Production centers Network [MLPCN]
Assay Submitter (PI): Wei Zheng
Alpha-glucosidase is responsible for hydrolysis of terminal, non-reducing 1,4-linked alpha-D-glucose residues with release of alpha-D-glucose. It is a lysosomal hydrolase that is required for the degradation of a small percentage (1-3%) of cellular glycogen in human. Deficiency of this enzyme results in glycogen-storage disease type II (GSDII), also referred to as Pompe disease, an autosomal recessive disorder. Structurally normal glycogen is accumulated in lysosomes and cytoplasm in affected patients, primarily in muscle tissues. Excessive glycogen storage within lysosomes may interrupt normal functioning of other organelles and leads to cellular injury. In turn, this leads to enlargement and dysfunction of the entire organ involved (eg, cardiomyopathy and muscle weakness).
It has reported that the improper folding and trafficking of alpha-glucosidase resulting from the genetic mutations may account for a significant number of Pompe patients. […] We optimized this alpha-glucosidase assay in 1536-well plate format for identifying the novel small molecule inhibitors with the structures other than the sugar analogs in order to develop the new pharmacological chaperones.
This assay involves heating purified alpha-glucosidase (Myozyme) in the presence of inhibitors to observe potential stabilization of the enzyme. This binding assay is an indirect measure of chaperone activity, as stabilization may imply proper folding and trafficking of the enzyme to its functional site. Alpha-glucosidase was pre-incubated with only DMSO or 50x IC50 of compound before being exposed to 68 °C heat inactivation. The heating was measured over time, and it was observed that untreated alpha-glucosidase lost more of its activity over time than enzyme treated with compounds.
Temperature Denature Protocol for alpha-Glucosidase
Assay buffer: 50 mM citric acid (titrated with potassium phosphate to pH 5.0), 0.01% Tween-20
1. Prepare 80X solution alpha-glucosidase solution (3.2 nM*80=[…]) in assay buffer.
2. Divide solution into separate 1.5 ml tubes.
3. For each compound, add 50X IC50:
50x IC50 1-DNJ […]
50x IC50 of the […]
4. Incubate 10 min RT after compound addition.
5. Distribute 10 ul from each tube into PCR tubes.
6. Time course of heating: Heat solutions at 68C for 60 min, taking a set of tubes out at 10, 20, 30, 45, and 60 min, while keeping one set on ice whole time.
7. After heating, take out tubes and place on ice for a minimum of 5 min.
8. Transfer 10 ul solution to 790 ul (1:80 dilution) buffer in 1.5 ml tube.
9. Vortex and take three 20 ul aliquots and put in 384 plate.
10. Add 20 ul substrate solution to each well (100 uM 4-methylumbelliferyl alpha-D-glucopyranoside).
12. Add 25 ul stop solution (1 M NaOH, 1 M glycine pH 10).
13. Detect the assay plate in a ViewLux plate reader (PerkinElmer) with Ex=365 nm and Em=440nm.

Residual activity vs control after 60 min heating, active:
O=C1Cc2cc(S(=O)(=O)N3CCN(c4ccc(O)cc4)CC3)ccc2N1 170%
CC(=O)c1ccc(N2CCN(S(=O)(=O)c3cc4c(cc3Cl)NC(=O)C4)CC2)cc1 675%
CC(=O)c1ccc(N2CCN(S(=O)(=O)c3ccc4c(c3)CC(=O)N4)CC2)cc1 909% and 724% and 584%
O=C1Cc2cc(S(=O)(=O)N3CCN(c4ccc(C(=O)O)cc4)CC3)ccc2N1 302%
N#Cc1ccc(N2CCN(S(=O)(=O)c3ccc4c(c3)CC(=O)N4)CC2)cc1 480%
O=C1Cc2cc(S(=O)(=O)N3CCN(c4ccc([N+](=O)[O-])cc4)CC3)ccc2N1 464%
O=Cc1ccc(N2CCN(S(=O)(=O)c3ccc4c(c3)CC(=O)N4)CC2)cc1 299%
OCC1NCC(O)C(O)C1O (stereo not drawn) 421% [at 0.016 µM]
